# Source: PubChem BioAssay (EPA / NIEHS)
# Results filed as inconclusive are left out. Activity calls are given as the source filed them. Rule for the calls, unless noted: active = hit-call score of the fitted dose curve at least 0.9, where 1 is the maximum; inconclusive = response in the unintended direction; inactive = score below 0.9.
# Key:
# [1] = CPHEA_Stoker_NIS_Cytotoxicity: Cytotoxicity Assessment for CPHEA's Radioactive Iodide Uptake (RAIU) Assay for Sodium/Iodide Symporter (NIS) Inhibition, Stoker and Laws Labs (AID 2283897)
# In short: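 ATP luminescence (Cell Titer Glo) measured viability, with loss of signal normalized to DMSO controls. Cells: hNIS-HEK293T-EPA, seeded 40 hours prior. Dosing: 0.001–100uM, 2 hours, room temperature, uptake buffer pH 7.4.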
# [2] = molecular target: THRA (gene 7067) (UniProt P10827); test: TOX21_TRA_COA_Agonist_Followup_ratio: Tox21 Thyroid Hormone Receptor alpha Agonism through Coactivator Recruitment Follow-Up Assay, Ratio (AID 2283948; active = hit-call score of the fitted dose curve at least 0.9, where 1 is the maximum; inactive = score below 0.9)
# THRA (gene 7067), sequence (P10827 whole entry, looked up, the tested form may be a part): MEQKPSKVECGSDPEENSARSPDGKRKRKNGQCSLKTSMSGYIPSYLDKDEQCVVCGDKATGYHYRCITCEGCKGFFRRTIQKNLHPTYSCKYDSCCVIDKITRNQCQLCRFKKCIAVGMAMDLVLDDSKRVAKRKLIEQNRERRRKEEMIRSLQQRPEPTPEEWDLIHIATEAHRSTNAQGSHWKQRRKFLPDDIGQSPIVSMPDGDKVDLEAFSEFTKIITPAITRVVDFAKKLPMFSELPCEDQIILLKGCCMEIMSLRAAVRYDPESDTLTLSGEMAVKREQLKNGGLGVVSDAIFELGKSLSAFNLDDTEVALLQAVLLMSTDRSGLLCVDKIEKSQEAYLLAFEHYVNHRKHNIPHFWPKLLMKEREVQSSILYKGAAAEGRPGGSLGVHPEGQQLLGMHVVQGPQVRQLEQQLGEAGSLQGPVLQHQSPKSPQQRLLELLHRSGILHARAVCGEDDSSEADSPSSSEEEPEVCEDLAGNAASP
# In short: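 Read-out is the 520/495 nm emission ratio (ex 340 nm), scaled between DMSO-only wells as 0% and T3 wells as 100%. It reflects fluorescein-SRC-2 peptide recruitment to GST-TRα LBD detected via terbium anti-GST antibody.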
# [3] = molecular target: THRB (gene 7068) (UniProt P10828); test: TOX21_TRB_COA_Agonist_Followup_ratio: Tox21 Thyroid Hormone Receptor beta Agonism through Coactivator Recruitment Follow-Up Assay, Ratio (AID 2283963; active = hit-call score of the fitted dose curve at least 0.9, where 1 is the maximum; inactive = score below 0.9)
# THRB (gene 7068), sequence (P10828 whole entry, looked up, the tested form may be a part): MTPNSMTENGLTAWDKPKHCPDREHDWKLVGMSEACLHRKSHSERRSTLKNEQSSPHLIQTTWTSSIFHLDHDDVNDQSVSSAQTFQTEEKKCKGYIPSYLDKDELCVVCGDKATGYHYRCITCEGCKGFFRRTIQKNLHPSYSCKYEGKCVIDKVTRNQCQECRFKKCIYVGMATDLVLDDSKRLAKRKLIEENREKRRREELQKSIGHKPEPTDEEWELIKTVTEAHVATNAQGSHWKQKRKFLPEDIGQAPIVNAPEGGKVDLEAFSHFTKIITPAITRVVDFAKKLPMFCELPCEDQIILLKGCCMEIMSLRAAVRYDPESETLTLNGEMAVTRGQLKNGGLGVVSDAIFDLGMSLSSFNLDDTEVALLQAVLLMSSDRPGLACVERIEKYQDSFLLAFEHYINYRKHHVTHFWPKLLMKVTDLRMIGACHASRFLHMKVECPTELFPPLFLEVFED
# In short: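 First, the GST-fused TRβ ligand-binding domain (5.0 nM) was incubated with test compound in 0.10% BSA. Next, fluorescein-tagged SRC-2 peptide (200 nM) and terbium anti-GST antibody (2 nM) were added. Finally, TR-FRET emission ratios were normalized against DMSO and T3 controls.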
# [4] = molecular target: Retinoic acid receptor RXR-alpha (Homo sapiens) (UniProt P19793); test: TOX21_TR_RXR_BLA_Agonist_Followup_ratio: Tox21 Thyroid Hormone Receptor beta Retinoid X Receptor alpha (RXRa) Agonism Beta-lactamase (BLA) Follow-Up Assay, Ratio (AID 2283968)
# Retinoic acid receptor RXR-alpha (Homo sapiens), sequence (P19793 whole entry, looked up): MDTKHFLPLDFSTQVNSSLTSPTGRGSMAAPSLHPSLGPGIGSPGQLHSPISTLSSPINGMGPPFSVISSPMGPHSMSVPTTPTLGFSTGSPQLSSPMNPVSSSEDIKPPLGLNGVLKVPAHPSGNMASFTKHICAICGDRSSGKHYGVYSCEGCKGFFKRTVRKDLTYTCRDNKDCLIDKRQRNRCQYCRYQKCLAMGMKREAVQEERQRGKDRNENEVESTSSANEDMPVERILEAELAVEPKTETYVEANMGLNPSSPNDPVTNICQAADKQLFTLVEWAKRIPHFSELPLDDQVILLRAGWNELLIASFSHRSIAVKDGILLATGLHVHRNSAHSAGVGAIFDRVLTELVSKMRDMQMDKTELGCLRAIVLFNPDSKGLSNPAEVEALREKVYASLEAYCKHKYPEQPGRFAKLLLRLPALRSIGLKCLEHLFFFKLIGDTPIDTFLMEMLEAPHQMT
# In short: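 Read-out: blue/green (460:530 nm) FRET ratio from cleaved vs uncleaved CCF4 substrate, fitted for gain of signal relative to DMSO. Cells: HEK293T with RXRa-UAS-bla reporter; 16 h compound exposure, 11 concentrations, triplicate.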
# [5] = TOX21_TR_RXR_BLA_Agonist_Followup_viability: Viability Assessment in the Tox21 Thyroid Hormone Receptor beta Retinoid X Receptor alpha (RXRa) Agonism Beta-lactamase (BLA) Follow-Up Assay (AID 2283970)
# In short: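 CellTiter-Glo ATP quantitation as viability read-out in RXRa-bla HEK293T cells (2,500/well, charcoal-stripped 2% FBS medium), 16h compound incubation at 37C. Loss of signal versus DMSO taken as cytotoxicity, analyzed by bidirectional curve fitting.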
# [6] = molecular target: PGR (gene 5241) (UniProt P06401); test: TOX21_PR_BLA_Followup_Antagonist_ratio: Tox21 HEK293 Progesterone Receptor (PR) Antagonism Beta-lactamase Follow-Up Assay, Ratio (AID 2283934)
# PGR (gene 5241), sequence (P06401 whole entry, looked up, the tested form may be a part): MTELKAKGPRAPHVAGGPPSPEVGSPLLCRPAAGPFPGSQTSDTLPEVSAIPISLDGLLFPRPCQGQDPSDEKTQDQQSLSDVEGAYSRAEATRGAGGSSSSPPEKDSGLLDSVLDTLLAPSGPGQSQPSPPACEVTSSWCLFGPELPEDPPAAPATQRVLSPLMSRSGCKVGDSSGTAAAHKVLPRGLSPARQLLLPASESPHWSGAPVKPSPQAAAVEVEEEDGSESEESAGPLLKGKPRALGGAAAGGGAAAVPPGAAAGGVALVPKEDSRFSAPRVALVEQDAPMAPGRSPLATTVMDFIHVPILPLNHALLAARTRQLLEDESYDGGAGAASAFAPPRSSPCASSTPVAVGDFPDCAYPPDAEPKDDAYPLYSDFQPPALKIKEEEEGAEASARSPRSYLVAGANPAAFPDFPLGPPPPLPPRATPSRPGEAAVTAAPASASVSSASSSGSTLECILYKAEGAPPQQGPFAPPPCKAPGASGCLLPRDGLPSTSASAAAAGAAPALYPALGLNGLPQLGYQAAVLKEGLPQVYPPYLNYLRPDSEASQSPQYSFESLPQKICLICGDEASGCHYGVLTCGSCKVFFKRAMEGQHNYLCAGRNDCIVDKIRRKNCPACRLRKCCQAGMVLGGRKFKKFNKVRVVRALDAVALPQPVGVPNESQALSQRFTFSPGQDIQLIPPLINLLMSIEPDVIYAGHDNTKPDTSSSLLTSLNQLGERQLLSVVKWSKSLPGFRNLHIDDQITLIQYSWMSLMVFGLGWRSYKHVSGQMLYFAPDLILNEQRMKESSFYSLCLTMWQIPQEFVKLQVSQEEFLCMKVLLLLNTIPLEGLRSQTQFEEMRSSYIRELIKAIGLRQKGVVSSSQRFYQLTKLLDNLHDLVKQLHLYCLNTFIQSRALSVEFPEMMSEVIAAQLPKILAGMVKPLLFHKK
# In short: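 Read-out: blue/green beta-lactamase FRET ratio (cleaved ch2 over uncleaved ch1), fitted relative to DMSO baseline. Cells: PR-UAS-bla HEK293T, GAL4-UAS reporter, stimulated with 1 nM R5020 final; 16 hr compound exposure, 37C.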
# [7] = TOX21_PR_BLA_Followup_Agonist_viability: Viability Assessment in the Tox21 HEK293 Progesterone Receptor (PR) Agonism Beta-lactamase Follow-Up Assay (AID 2283935);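 note: signal loss means lower viability so actives are cytotoxic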
# In short: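 Luminescent ATP quantitation (CellTiter-Glo, 30 min, room temperature) in the same wells as the beta-lactamase read, on PR-UAS-bla HEK293T cells exposed to compound for 16 hr at 37C in 2% charcoal-stripped serum.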
# [8] = molecular target: PGR (gene 5241) (UniProt P06401); test: TOX21_PR_LUC_Followup_Antagonist: Tox21 HEK293 Progesterone Receptor (PR) Antagonism Luciferase Follow-Up Assay (AID 2283938);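 note: curve fitted upward as signal gain over DMSO baseline despite antagonist label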
# In short: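 HEK293-PR-A-luc cells were precultured 5 days in medium with 10% charcoal-stripped FBS, seeded 3,000/well, then exposed to compounds in DMSO for 16 h at 37C. Luciferase was read by ONE-Glo luminescence after 30 min at room temperature.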
# [9] = TOX21_PR_LUC_Followup_Antagonist_viability: Viability Assessment in the Tox21 HEK293 Progesterone Receptor (PR) Antagonism Luciferase Follow-Up Assay (AID 2283940)
# In short: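 Read-out: CellTiter-Glo ATP luminescence, loss of signal taken as reduced viability. Cells: HEK293-PR-A-luc, 3,000/well, 5 h settling, then 16 h compound exposure at 37C, 0% CO2.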
# [10] = TOX21_PR_LUC_Followup_Agonist_viability: Viability Assessment in the Tox21 HEK293 Progesterone Receptor (PR) Agonism Luciferase Follow-Up Assay (AID 2283941);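 note: loss of signal means cytotoxicity so actives lower viability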
# In short: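 Cytotoxicity counter-screen: ATP content by CellTiter-Glo luminescence, loss of signal = reduced viability. HEK293-PR-A-luc, 3,000 cells/well, compound exposure 16 h, 37C.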
# [11] = molecular target: T1, Thyroid hormone receptor alpha (Rattus norvegicus) + Thyroid hormone receptor beta (Rattus norvegicus) (UniProt P18113+P63059); test: TOX21_TR_LUC_GH3_Antagonist_Followup: Tox21 GH3 Thyroid Hormone Receptor Antagonism Luciferase Follow-Up Assay (AID 2283942)
# T1 sequence (P63059 whole entry, looked up): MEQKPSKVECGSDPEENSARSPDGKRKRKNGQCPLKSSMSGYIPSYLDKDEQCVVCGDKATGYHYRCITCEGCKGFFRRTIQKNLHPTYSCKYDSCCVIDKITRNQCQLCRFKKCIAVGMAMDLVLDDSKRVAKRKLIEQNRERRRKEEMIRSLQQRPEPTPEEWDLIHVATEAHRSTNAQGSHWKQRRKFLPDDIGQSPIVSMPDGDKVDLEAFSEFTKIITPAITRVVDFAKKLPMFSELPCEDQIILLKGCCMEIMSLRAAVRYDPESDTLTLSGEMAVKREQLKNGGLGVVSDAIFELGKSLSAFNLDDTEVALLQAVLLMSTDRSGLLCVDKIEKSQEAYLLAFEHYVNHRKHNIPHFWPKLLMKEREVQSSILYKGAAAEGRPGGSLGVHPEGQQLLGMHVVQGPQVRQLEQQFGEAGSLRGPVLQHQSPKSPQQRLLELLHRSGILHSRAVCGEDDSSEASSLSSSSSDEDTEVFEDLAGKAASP
# T1 sequence (P18113 whole entry, looked up): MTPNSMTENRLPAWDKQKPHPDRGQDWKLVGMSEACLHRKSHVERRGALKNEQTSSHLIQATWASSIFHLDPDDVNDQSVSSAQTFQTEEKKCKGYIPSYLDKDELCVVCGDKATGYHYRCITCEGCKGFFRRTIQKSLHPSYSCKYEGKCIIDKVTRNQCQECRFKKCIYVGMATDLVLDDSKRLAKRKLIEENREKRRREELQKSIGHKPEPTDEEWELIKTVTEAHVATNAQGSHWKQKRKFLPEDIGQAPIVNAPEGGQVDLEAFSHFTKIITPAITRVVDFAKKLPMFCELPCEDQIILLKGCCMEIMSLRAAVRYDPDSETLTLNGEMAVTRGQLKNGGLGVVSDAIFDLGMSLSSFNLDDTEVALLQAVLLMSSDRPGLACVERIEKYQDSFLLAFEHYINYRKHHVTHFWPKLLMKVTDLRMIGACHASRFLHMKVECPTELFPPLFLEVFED
# In short: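 Luminescence read-out (ONE-Glo, 30 min at room temperature) in GH3 reporter cells challenged with 1.0 nM T3 final. Compounds ran at 92 uM to 5nM over 15 concentrations for 24 h; DMSO served as negative control and baseline.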
# [12] = molecular target: THRB (gene 7068) (UniProt P10828); test: TOX21_TRB_BLA_Antagonist_Followup_ratio: Tox21 Thyroid Hormone Receptor beta Antagonism Beta-lactamase (BLA) Follow-Up Assay, Ratio (AID 2283958)
# In short: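 Read-out: blue/green (460:530 nm) ratio of cleaved to uncleaved CCF4-AM after 2 h at room temperature, fitted against DMSO baseline. HEK293T UAS-bla cells carrying GAL4-human TRβ LBD were exposed 18 h, 37C/5% CO2.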
# [13] = TOX21_TRB_BLA_Antagonist_Followup_viability: Viability Assessment in the Tox21 Thyroid Hormone Receptor beta Antagonism Beta-lactamase (BLA) Follow-Up Assay (AID 2283961)
# In short: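 HEK293T cells stably expressing GAL4-DBD/human TRβ-LBD with UAS-bla reporter, 3,000 cells/well in phenol red-free DMEM, 2% charcoal-stripped FBS. Compounds at 11 concentrations in triplicate, 18 h at 37C/5% CO2; viability by CellTiter-Glo luminescence after 30 min at room temperature.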
# [14] = molecular target: Retinoic acid receptor RXR-alpha (Homo sapiens) (UniProt P19793); test: TOX21_TR_RXR_BLA_Antagonist_Followup_ratio: Tox21 Thyroid Hormone Receptor beta Retinoid X Receptor alpha (RXRa) Antagonism Beta-lactamase (BLA) Follow-Up Assay, Ratio (AID 2283972)
# In short: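 RXRa-UAS-bla HEK293T cells in phenol red-free DMEM with 2% charcoal-stripped FBS; compounds at 11 concentrations in triplicate, 16 h at 37C. LiveBLAzer FRET-B/CCF4-AM substrate 2 h at room temperature; read as 460:530 nm ratio versus DMSO.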
# [15] = molecular target: THRB (gene 7068) (UniProt P10828); test: TOX21_TRB_COA_Antagonist_Followup_ratio: Tox21 Thyroid Hormone Receptor beta Antagonism through Coactivator Recruitment Follow-Up Assay, Ratio (AID 2283967)
# In short: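 GST-TRb LBD 5.0 nM + 0.10% BSA, compound added; fluorescein-SRC-2 peptide 200 nM, Tb-anti-GST Ab 2 nM. TR-FRET, ex 340 / em 520:495 ratio. Norm: DMSO 0%, T3 100%.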
# [16] = molecular target: T1, Thyroid hormone receptor alpha (Rattus norvegicus) + Thyroid hormone receptor beta (Rattus norvegicus); test: TOX21_TR_LUC_GH3_Agonist_Followup: Tox21 GH3 Thyroid Hormone Receptor Agonism Luciferase Follow-Up Assay (AID 2283939)
# In short: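 Agonist-mode confirmatory run: 15 concentrations (5 nM to 92 uM final) on GH3 rat pituitary cells, 24 h at 37C/5% CO2, T3 as positive control. Luminescence read with ONE-Glo after 30 min.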
# [17] = molecular target: THRB (gene 7068) (UniProt P10828); test: TOX21_TRB_BLA_Agonist_Followup_ratio: Tox21 Thyroid Hormone Receptor beta Agonism Beta-lactamase (BLA) Follow-Up Assay, Ratio (AID 2283954)
# In short: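 Agonist mode: compounds (11-point, triplicate) incubated 18 h with HEK293T cells carrying GAL4-DBD/human TRβ-LBD and UAS-β-lactamase. Blue/green (460/530 nm) FRET ratio read after 2 h CCF4-AM loading; CellTiter-Glo viability run in the same plates.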
# [18] = molecular target: THRA (gene 7067) (UniProt P10827); test: TOX21_TRA_COA_Antagonist_Followup_ratio: Tox21 Thyroid Hormone Receptor alpha Antagonism through Coactivator Recruitment Follow-Up Assay, Ratio (AID 2283953)
# In short: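 We measured antagonism of T3-type coactivator recruitment using a TR-FRET ratio (emission 520 and 495 nm) between a Tb-labelled anti-GST antibody on TRα LBD (2.5 nM) and SRC-2 peptide (200 nM). Activity was scaled between DMSO and T3 wells.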
compound,measurement,setting,value
CCN(CCC#N)c1ccc(N=Nc2c(Cl)cc([N+](=O)[O-])cc2Cl)cc1,outcome,[1],inactive
C[Si](C)O[Si](C)(C)O[Si](C)(C)O[Si](C)C,outcome,[2],inactive
same,outcome,[3],inactive
same,outcome,[4],inactive
same,outcome,[5],inactive
C#CC1(O)CC[C@H]2[C@@H]3CCC4=CCCC[C@@H]4[C@H]3CC[C@@]21C (stereo not given in full),outcome,[6],inactive
same,outcome,[7],inactive
same,AC50,[8],23.9 µM (active)
same,outcome,[9],inactive
same,AC50,[10],72.7 µM (active)
Nc1ccc(-c2ccc(F)cc2)cc1,AC50,[6],24.6 µM (active)
same,outcome,[7],inactive
same,outcome,[8],inactive
same,outcome,[9],inactive
same,outcome,[10],inactive
COc1ccc(C(Cl)=C(c2ccc(OC)cc2)c2ccc(OC)cc2)cc1,AC50,[6],8.27 µM (active)
same,outcome,[7],inactive
same,AC50,[8],8.88 µM (active)
same,outcome,[9],inactive
same,outcome,[10],inactive
same,outcome,[11],inactive
same,outcome,[12],inactive
same,outcome,[13],inactive
same,outcome,[14],inactive
Cc1ccc(C(C)c2ccc(C)c(C)c2)cc1C,outcome,[6],inactive
same,outcome,[7],inactive
same,outcome,[8],inactive
same,outcome,[9],inactive
same,outcome,[10],inactive
N=c1ccn2c(n1)O[C@H]1[C@H](O)[C@@H](CO)O[C@H]12,outcome,[11],inactive
same,outcome,[12],inactive
same,outcome,[13],inactive
same,outcome,[15],inactive
CCCCCCC(O)CO (stereo not given),outcome,[16],inactive
same,outcome,[2],inactive
same,outcome,[17],inactive
same,outcome,[3],inactive
same,outcome,[4],inactive
same,outcome,[5],inactive
CC(=O)[C@H]1[C@H](C#N)C[C@H]2[C@@H]3CC=C4C[C@@H](O)CC[C@]4(C)[C@H]3CC[C@@]21C,AC50,[6],19.2 µM (active)
same,outcome,[7],inactive
same,outcome,[8],inactive
same,outcome,[10],inactive
c1cc(N(CC2CO2)CC2CO2)ccc1OCC1CO1 (stereo not given),AC50,[11],60.9 µM (active)
same,outcome,[18],inactive
same,outcome,[12],inactive
same,outcome,[13],inactive
same,outcome,[15],inactive
NC(CO)(CO)CO,outcome,[1],inactive
same,AC50,[16],10.6 µM (active)
same,AC50,[2],40.6 µM (active)
same,outcome,[17],inactive
same,outcome,[3],inactive
same,outcome,[4],inactive
same,outcome,[5],inactive
